Source: PubChem BioAssay
A selection: hits, their analogues and other compounds. The true share with any hit is near 1.2%.
RGS7-Gao reg: RGS7-Galphao binding modulators, primary screen, biochemical, multiplexed bead flow cytometry | Guanine nucleotide-binding protein G(o) subunit alpha (Homo sapiens), P09471 | actives lie on both sides | binding response (% of control), % at 10 µM | hit rate 0.35% among 220,000 | AID 1439, 2008; in the data active means binding response below about 49% or above about 150%; inconclusive means no clear call, values can overlap the other calls; inactive means in between;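 further: fluorescent Galphao held in activated GDP-AlF4 state binding bead-coupled RGS7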
RGS16-Gao HTS: modulators of RGS16 binding to Galphao, primary screen, biochemical, human proteins, multiplexed bead flow cytometry | binding response (% of control), % at 10 µM | bead-based flow cytometry RGS16-Galphao binding, fluorescence; actives lie on both sides | hit rate 0.38% among 220,000 | Regulator of G-protein signaling 16 (Homo sapiens) + Guanine nucleotide-binding protein …; call rule not given here;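 further: Galphao activated by GDP with aluminum fluoride before binding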
Target sequence (O15492 whole entry, looked up): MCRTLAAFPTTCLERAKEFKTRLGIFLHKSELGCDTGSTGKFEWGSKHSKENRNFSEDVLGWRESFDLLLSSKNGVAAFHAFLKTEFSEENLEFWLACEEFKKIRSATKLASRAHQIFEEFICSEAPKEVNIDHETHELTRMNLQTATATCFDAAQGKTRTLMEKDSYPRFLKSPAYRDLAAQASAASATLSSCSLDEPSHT
Target sequence (P09471 whole entry, looked up): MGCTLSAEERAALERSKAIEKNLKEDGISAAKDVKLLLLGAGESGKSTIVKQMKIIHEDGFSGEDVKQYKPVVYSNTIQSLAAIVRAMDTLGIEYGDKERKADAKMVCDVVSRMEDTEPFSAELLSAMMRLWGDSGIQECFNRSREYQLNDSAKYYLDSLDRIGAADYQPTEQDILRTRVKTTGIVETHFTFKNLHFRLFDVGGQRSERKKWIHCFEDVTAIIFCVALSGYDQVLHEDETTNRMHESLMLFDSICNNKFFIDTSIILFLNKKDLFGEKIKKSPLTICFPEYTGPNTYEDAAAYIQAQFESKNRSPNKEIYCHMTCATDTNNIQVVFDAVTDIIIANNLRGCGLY
RGS8-Gao: RGS8-Galphao binding modulators, primary screen, biochemical, multiplexed bead flow cytometry | actives lie on both sides | response (percent of control binding), % at 10 µM | hit rate 0.34% among 220,000; in the data active means response below about 60% or above about 140%; inactive means in between;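 further: Galphao activated as the GDP aluminium fluoride complex binding bead-coupled RGS8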
Avidin fluor: green autofluorescence of compounds with avidin beads – biophysical, 488/530 nm, flow cytometry, artefact control, profiling panel; compound fluorescence 488/530 nm; active compounds read high; fluorescence (KMESF) at 10 µM; hit rate 0.38% among 220,000; AID 1775, 2009; in the data active means fluorescence above about 47
RGS4-Gao reg: modulators of RGS4 binding to Galphao, primary screen, biochemical, multiplexed bead flow cytometry; Guanine nucleotide-binding protein G(o) subunit alpha (Homo sapiens), P09471; actives lie on both sides; binding response (% of control), % at 10 µM; hit rate 0.33% among 220,000; AID 1415, 2008; in the data active means binding response below about 49% or above about 150%; inactive means in between;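 further: fluorescent Galphao activated with aluminum fluoride binding bead-coupled RGS4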
GSH bead fluor: compound fluorescence on glutathione beads, profiling panel, artefact control, biophysical, 488/530 nm, flow cytometry; GSH beads flow cytometry, compound fluorescence 488/530 nm; active compounds read high; hit rate 0.25% among 190,000; AID 1776, 2009; fluorescence (KMESF) at 10 µM; in the data active means fluorescence above about 89;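 further: glutathione beads carrying GST-tagged Bcl family fusion proteins plus one bare bead set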
Hits are given with their value; n = inactive; u = inconclusive; x = not tested or not shown.

SMILES	RGS7-Gao reg	RGS16-Gao HTS	RGS8-Gao	Avidin fluor	RGS4-Gao reg	GSH bead fluor
Cc1cc(N)n(Cc2cccs2)n1	n	n	n	n	n	n
Cc1onc(-c2c(Cl)cccc2Cl)c1C(=O)c1ccccc1	u	n	n	n	n	x
CCCn1nc2cc(C(=O)NCCCCc3ccccc3)ccc2c1OCC	n	n	n	52	n	n
COC(=O)COc1ccc(S(=O)(=O)Nc2ccccc2C(=O)OC)cc1	n	n	n	63	n	n
COc1ccc(NC(=O)Nc2ncccc2C)cc1	n	n	n	n	n	n
CCc1ccc(NC(=O)CN2CCc3ccccc3C2)cc1	n	n	n	n	n	n
CS(=O)(=O)c1ccc2nc(NC(=O)CCN3C(=O)c4ccccc4C3=O)sc2c1	u	n	n	n	n	n
O=C(Nc1ccc2c(c1)OCO2)N1CCN(c2ncc(C(F)(F)F)cc2Cl)CC1	n	n	n	n	n	257
Cn1c(Cc2ccccc2)nnc1SCC(=O)Nc1ccc2c(c1)OCCO2	n	n	n	n	n	255
CCCCCC(=O)NC(=S)Nc1cccc(C(C)=O)c1	n	n	n	n	n	n
CCC(CC)C(=O)NCCc1ccc(OC)c(OC)c1	n	n	n	n	n	n
O=S(=O)(Nc1ccc(Cc2ccncc2)cc1)c1ccc(Br)cc1	15.0	1.0	12.2	n	22.0	n
CCOC(=O)c1cccnc1NC(=O)c1ccccc1	n	n	n	n	n	n
Cc1ccc(Nc2c3c(nc4ncnn24)CCC3)cc1	n	n	n	82	n	n
Cc1ccc(CN2CCN(/N=C/c3ccc(Cl)c([N+](=O)[O-])c3)CC2)cc1	n	n	n	n	n	n
CCOC(=O)CNC(=O)CSc1nnc(SCC(=O)NCC(=O)OCC)s1	n	n	n	n	n	n
O=C(Nc1c(C(=O)Nc2cccc3ccccc23)cnn1-c1ccccc1)c1ccco1	n	n	n	n	n	99
CC(CCc1ccco1)NC(=O)Nc1cccc(F)c1 (centres undefined)	n	n	n	n	n	n
Cc1ccc(NC(=O)CN2C(=O)N/C(=C/c3cc(C)n(-c4ccc(C(=O)O)cc4)c3C)C2=O)cc1	n	n	n	n	n	n
COc1cccc(OC)c1OCCCCN1CCCC1	n	n	n	56	n	n
CCOC(=O)c1ccc(NC(=S)N(CCN2CCCCCC2)Cc2cccs2)cc1	u	n	n	n	n	n
O=C1CN(C(=O)c2ccccc2F)c2ccccc2N1	n	n	n	n	n	n
O=C(CSc1nc(O)cc(=O)[nH]1)N1c2ccccc2CCc2ccccc21	u	n	n	n	n	x
S=c1nc(-c2csc3c2CCCC3)[nH][nH]1	n	n	n	n	n	n
CCOC(=O)CSc1nc2c(c(=O)n(C)c(=O)n2C)n1CCCc1ccccc1	n	n	n	n	n	269
COC(=O)c1ccc(C2C(Oc3ccccc3)C(=O)N2CCc2ccc(F)cc2)cc1 (centres undefined)	n	n	n	61	n	n
CCCCn1nc2cc(C(=O)NCCc3cccs3)ccc2c1OCC	n	n	n	n	n	n
CS(=O)(=O)N1CCC(C(=O)Nc2ccc(F)cc2F)CC1	n	n	n	79	n	n
CC1CCN(S(=O)(=O)c2cccc(C(=O)NCc3ccco3)c2)CC1	n	n	n	n	n	159
CCCNC(=O)Nc1nccs1	n	n	n	57	n	n
